# Source: PubChem BioAssay AID372 (MTDP, 2006)
# About 770 (0.77%) of roughly 100,000 compounds were called active. Only a selection was taken, and actives are over-represented in it overall. Unmarked numbers belong to inactive results. No stated cut-off is given here; in the data, active means inhibition above about 50%; inactive means the rest.
# Target: Gag-Pol polyprotein (Human immunodeficiency virus type 1 group M subtype B (isolate HXB2)) (UniProt P04585)
# Assay: RNase H inhibition, HIV 1 Gag Pol polyprotein, FRET biochemical assay, screening (AID 372)
# Details: HIV-1 RT RNase H, FRET RNA/DNA substrate fluorescence; at 10 µM; stronger effect = higher value
row,Compound,inhibition
1,COc1cccc(-c2csc(/C(C#N)=C\Nc3cc(OC)c(Cl)cc3OC)n2)c1,16%
2,O=C1NC(=S)N/C1=C/c1ccc(-c2cc([N+](=O)[O-])ccc2Cl)o1,50% (active)
3,Cc1ccc(NS(=O)(=O)c2cc(Cl)ccc2Cl)c(C)c1,20%
4,CC(C)COc1ccc(C(=O)Nc2ccc3oc(-c4ccncc4)nc3c2)cc1,1%
5,O=C(Cc1cccc2ccccc12)N/N=C/c1cc(Br)c(O)c(Br)c1O,0%
6,Cc1ccc(N2C(=O)/C(=C/c3ccc(F)cc3)SC2=S)cc1C,6%
7,O=C(Nc1ccc(S(=O)(=O)N2CCCCC2)cc1)c1ccccc1Cl,57% (active)
8,COc1ccc(/C=C2/SC(=O)N(CC(=O)Nc3ccc(C)c(C)c3)C2=O)cc1OC,22%
9,Oc1ccc(N=Cc2ccc(O)c(O)c2)cc1,70% (active)
10,CC(=O)Oc1ccc(/C=C2/N=C(c3cccc([N+](=O)[O-])c3)OC2=O)cc1,14%
11,CC(=O)Nc1ccc(C(=O)Nc2ccc(-c3nc4ccccc4[nH]3)cc2)cc1,3%
12,COc1cc(C=O)ccc1OCCCCOc1c(C)cc(C)cc1Br,31%
13,Cn1c(O)c(N=NC(=O)C2COc3cc4ccccc4cc3O2)c2ccccc21 (centres undefined),50% (active)
14,COc1ccc(C(=O)Nc2ccc(NC(=O)c3ccc(OC)cc3)cc2)cc1,16%
15,COC(=O)c1cccc(-c2ccc(/C=C3\C(=O)N(c4ccc(S(N)(=O)=O)cc4)N=C3C)o2)c1,28%
16,CCN(CC)c1ccc(C(=O)Nc2cc(Cl)cc(Cl)c2)cc1,20%
17,CS(=O)(=O)N(Cc1ccc(C(=O)Nc2cccc(C(F)(F)F)c2)cc1)c1ccccc1,58% (active)
18,Cc1ccc2nc(/C(C#N)=C/c3ccc(-c4cc([N+](=O)[O-])ccc4O)o3)[nH]c2c1,6%
19,CCOC(=O)c1sc(NC(=O)Cn2nc([N+](=O)[O-])c([N+](=O)[O-])c2C)c(C(=O)OCC)c1C,6%
20,CC(NC(=O)CSc1ncc(-c2ccccc2)[nH]1)c1ccccc1 (centres undefined),12%
21,O=C(NC(=S)Nc1cccc(NC(=O)c2ccc(Cl)cc2Cl)c1)c1ccco1,11%
22,COc1cc([N+](=O)[O-])ccc1-c1ccc(C(=O)Nc2ccc(NC(C)=O)cc2)o1,26%
23,O=C(Nc1ccc(F)cc1)Nc1nnc(CSCc2ccc(Cl)cc2)s1,26%
24,Oc1ccc(Nc2nc(-c3ccc(Br)cc3)cs2)cc1,21%

row,Compound,inhibition
1,Cc1ccc(-c2ccccc2)n1-c1cccc2cccnc12,7%
2,CC1=CC(=O)C=C/C1=N\S(=O)(=O)c1ccc(C)cc1,32%
3,COc1cc(Br)c(CNc2cccc(C)c2)cc1OC,22%
4,O=C1NC(=S)S/C1=C\c1cc([N+](=O)[O-])ccc1OCCOc1ccccc1Cl,55% (active)
5,CCOC(=O)c1c(NC(=O)c2cc(-c3ccc(OC)cc3)nc3ccccc23)sc2c1CCCCC2,5%
6,COc1ccc(OCC(=O)Nc2sc3c(c2C(N)=O)CCCC3)cc1,41%
7,O=C(CCN1C(=O)c2ccccc2C1=O)N1CCN(C/C=C/c2ccccc2)CC1,5%
8,O=C(/C=C/c1ccco1)Nc1nc2ccc(Br)cc2s1,59% (active)
9,Cc1ccccc1C(=O)NNC(=S)Nc1ccccc1,7%
10,O=C1NC(=O)N(c2ccccc2)C(=O)/C1=C\c1cccn1-c1ccc([N+](=O)[O-])cc1,22%
11,COc1ccc(CCNC(=O)COc2ccc(Br)cc2Cl)cc1OC,53% (active)
12,Cc1ccc2oc(-c3cc(NC(=O)c4ccc(I)cc4)ccc3O)nc2c1,10%
13,O=C(Nc1ccc2c(c1)C(=O)c1ccccc1C2=O)c1cccc(F)c1,49%
14,Cc1ccc2nc(-c3sc(=S)n(-c4ccccc4)c3N)[nH]c2c1,21%
15,COc1ccc(OC)c(NC(=O)c2ccc(N(C)S(=O)(=O)c3ccccc3)cc2)c1,13%
16,CCOc1cc(C=O)cc(Cl)c1OCc1ccc([N+](=O)[O-])cc1,54% (active)
17,CC(=O)Nc1cccc(NC(=O)c2cc(Cl)ccc2Cl)c1,56% (active)
18,COc1ccc(C(=O)Nc2ccc(NC(=O)c3ccco3)c(OC)c2)cc1Cl,1%
19,O=C(Nc1ccc(-c2nc3ccc(NC(=O)c4ccccc4[N+](=O)[O-])cc3[nH]2)cc1)c1ccccc1[N+](=O)[O-],13%
20,COc1ccc(-c2nc3cc(NC(=O)c4ccc(C)c([N+](=O)[O-])c4)ccc3o2)cc1,61% (active)
21,O=C1S/C(=C/c2ccc(Br)cc2)C(=O)N1c1ccccc1,0%
22,Cc1sc(NC(=O)c2ccccc2C(=O)O)c(C#N)c1C,3%
23,Cc1cc2c(cc1C)CN(c1cccc(C(=O)N/N=C/c3ccco3)c1)C2,21%
24,CCCC(=O)Nc1ccc(NC(=O)c2ccc(-c3ccc([N+](=O)[O-])cc3OC)o2)cc1,56% (active)

row,Compound,inhibition
1,CC1=NN(c2cccc(Cl)c2)C(=O)/C1=C/c1ccc(-c2ccccc2[N+](=O)[O-])o1,1%
2,O=C1NC(=S)S/C1=C\c1cccc(OS(=O)(=O)c2cccc([N+](=O)[O-])c2)c1,44%
3,O=C1NC(=S)N(c2ccccc2F)C(=O)/C1=C/c1ccc(-c2ccc(Cl)cc2)o1,14%
4,O=C(Nc1ccc2ccccc2c1)C1CCCCC1,2%
5,O=C1c2ccccc2CCC1C1(O)C(=O)Nc2ccc(Br)cc21 (centres undefined),2%
6,Cc1ccc(-c2nc(NC(=O)c3cccc(F)c3)sc2-c2ccccc2)cc1,16%
7,CCN(CC)c1ccc(/C=N/NC(=O)CCC(=O)Nc2cccc(Cl)c2C)c(O)c1,6%
8,Cc1cc(Cl)ccc1OCC(=O)Nc1ccccc1C(N)=O,7%
9,O=c1oc(/C=C\c2ccccc2)nc2ccc(Cc3ccc4nc(/C=C\c5ccccc5)oc(=O)c4c3)cc12,7%
10,O=C(/C=C/c1ccccc1)Nc1ccc(-c2nnc(-c3ccco3)o2)cc1,0%
11,O=[N+]([O-])c1ccc2nc3c([nH]c4ccccc43)c(Cl)c2c1,58% (active)
12,Clc1cccc(Cl)c1OCCCN1CCCC1,7%
13,O=C(N/N=C/c1ccc(O)c(Br)c1)c1cccc(Br)c1,0%
14,O=C(N/N=C/c1ccc(O)c(O)c1)c1cccc(I)c1,44%
15,COc1cc(C(=O)N/N=C/c2ccc(OC)c(OC)c2C(=O)O)cc(OC)c1OC,0%
16,CCCOc1ccccc1C1C(C(=O)OCC2CCCO2)=C(C)NC2=C1C(=O)CCC2 (centres undefined),6%
17,CNC(=O)C(=O)NCCN1CCN(S(=O)(=O)c2ccc([N+](=O)[O-])cc2)CC1,0%
18,CCOc1ccc(N2C(=O)NC(=O)/C(=C\c3ccccc3OC)C2=O)cc1,5%
19,C=CCN1C(=O)/C(=C\c2ccc(I)o2)C(=O)NC1=S,27%
20,O=C1C=C/C(=N\S(=O)(=O)c2ccc(Cl)c([N+](=O)[O-])c2)c2ccccc21,34%
21,CC(C)(Cc1ccc(O)cc1)NC(=O)Cc1ccccc1,6%
22,O=C(N/N=C/c1ccc(/C=N/NC(=O)c2cccc(I)c2)cc1)c1cccc(I)c1,53% (active)
23,O=C(NC(=S)Nc1ccc(-c2nc3ccccc3o2)cc1)c1cccs1,55% (active)
24,O=C(Nc1cccc(NC(=O)C(Cl)(Cl)Cl)c1)c1ccc(Cl)cc1Cl,13%

row,Compound,inhibition
1,Cc1cccnc1NC(=O)Nc1cccc(F)c1,7%
2,COc1ccc2oc(=O)c(-c3nnc(Nc4cccc(C)c4)s3)cc2c1,50% (active)
3,CCOC(=O)c1c(NC(=O)CN2C(=O)S/C(=C\c3ccccc3)C2=O)sc2c1CCCC2,10%
4,CCOC(=O)c1ccccc1NC(=O)c1cnn2c1NC(c1ccccc1)CC2C(F)(F)F (centres undefined),17%
5,COc1ccc(N2C(=O)/C(=C\c3cc(OC)ccc3O)SC2=S)cc1,22%
6,Oc1ccc(/C=N/Nc2nncc(-c3ccccc3)n2)c(O)c1,23%
7,Cc1ccc(S(=O)(=O)N(c2ccc(Br)cc2F)S(=O)(=O)c2ccc(C)cc2)cc1,16%
8,Cc1ccc(-c2csc(/C(C#N)=C/Nc3cccc(F)c3)n2)cc1,4%
9,O=C1C=C/C(=N\S(=O)(=O)c2ccc(Cl)cc2)C=C1Cl,37%
10,CCN(CC)CCOc1c(C)cc(C)cc1Cl,52% (active)
11,Cc1ccc(N2NC(=O)/C(=C/c3ccc(O)cc3)C2=O)cc1C,13%
12,COC(=O)/C=C1\SC(=Nc2ccccc2)NC1=O,6%
13,CC(=O)Oc1ccc(-c2cccc(C(=O)Nc3ccccc3Cl)c2)cc1,16%
14,Cc1ccc2nc(-c3ccc(C)c(NC(=S)NC(=O)c4cccc(F)c4)c3)oc2c1,52% (active)
15,O=C1CC(NCc2ccc3c(c2)OCO3)C(=O)N1c1ccc(Cl)cc1 (centres undefined),8%
16,COc1cccc(NC(=O)Nc2nnc(-c3ccccc3SCc3ccccc3F)s2)c1,23%
17,O=C(/C=C/c1cccc([N+](=O)[O-])c1)Nc1ccc2oc(-c3ccccc3)nc2c1,31%
18,COc1cc(C(=O)N/C(=C/c2cccc([N+](=O)[O-])c2)C(=O)Nc2ccc(C)cc2)cc(OC)c1OC,7%
19,Cc1cccnc1NS(=O)(=O)c1cc(Cl)ccc1Cl,10%
20,O=C(NC(=S)Nc1ccc2oc(-c3ccccc3)nc2c1)c1ccccc1Cl,7%
21,O=C(NN1C(=O)/C(=C/c2ccc(O)cc2)SC1=S)c1ccccc1Br,5%
22,CC(/C=C/c1ccccc1)=N/NS(C)(=O)=O,3%
